From PubChem BioAssay
PPARg SRC-2 ag: promotes SRC-2 coactivator recruitment by human PPARgamma | actives 0.34% (n = 200,000) | activation, % at 8 µM | PPARgamma LBD-SRC-2 recruitment, biochemical;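 also: 0% = vehicle and 100% = reference agonist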
Target sequence (P37231 whole entry, looked up, the tested form may be a part): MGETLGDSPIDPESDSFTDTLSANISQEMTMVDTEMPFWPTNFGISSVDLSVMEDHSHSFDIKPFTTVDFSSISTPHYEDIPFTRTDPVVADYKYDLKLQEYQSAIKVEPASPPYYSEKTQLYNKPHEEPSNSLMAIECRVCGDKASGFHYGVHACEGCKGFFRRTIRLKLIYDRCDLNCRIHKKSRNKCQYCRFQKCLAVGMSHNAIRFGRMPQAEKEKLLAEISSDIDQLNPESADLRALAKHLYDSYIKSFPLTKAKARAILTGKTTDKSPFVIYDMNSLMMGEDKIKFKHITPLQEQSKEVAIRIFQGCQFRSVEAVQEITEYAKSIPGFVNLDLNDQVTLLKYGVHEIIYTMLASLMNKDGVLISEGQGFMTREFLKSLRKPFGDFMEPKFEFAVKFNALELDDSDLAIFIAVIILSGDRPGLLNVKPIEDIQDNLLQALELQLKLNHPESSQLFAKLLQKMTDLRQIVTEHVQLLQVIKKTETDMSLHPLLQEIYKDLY
SRC3 TRFRET art: TR-FRET artefact, counter-screen to PPARgamma/SRC-3 agonist assay. PPARgamma/SRC-3 format; active compounds read high. TR-FRET ratio at 8 µM. actives 0.39% (n = 99,000). AID 1048; in the data active = TR-FRET ratio above about 2000
PPARg SRC-3 ag: PPARgamma-driven SRC-3 recruitment agonism; P37231; biochemical PPARgamma/SRC-3 coactivator recruitment assay; activation, % at 8 µM; actives 0.26% (n = 200,000); AID 731; in the data active = activation above about 23%;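 also: 0% = DMSO and 100% = reference agonist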
PPARg SRC1 recr: PPARgamma-driven SRC-1 recruitment agonism; P37231; PPARgamma-SRC-1 coactivator recruitment biochemical assay; activation, % at 8 µM; actives 0.41% (n = 200,000); AID 631; in the data active = activation above about 19%;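 also: 0% = DMSO and 100% = reference agonist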
SRC1 TRFRET art: flags TR-FRET format artefacts in PPARgamma SRC-1 recruitment agonist screen; TR-FRET detection artefact counter-screen, emission ratio; active compounds read high; TR-FRET ratio at 8 µM; actives 0.34% (n = 99,000); AID 1051; in the data active = TR-FRET ratio above about 2300
TR-FRET SRC-2 ct: TR-FRET artefact, counter-screen to PPARgamma/SRC-2 agonist assay | active compounds read high | TR-FRET ratio at 8 µM | actives 0.4% (n = 200,000); in the data active = TR-FRET ratio above about 2000
PPARg SRC2 conf: human PPARgamma SRC-2 recruitment agonism, confirmation; actives 52% (n = 790); shares compounds with PPARg SRC-3 ag; activation, % at 8 µM; biochemical SRC-2 recruitment by PPARgamma;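 also: 0% = vehicle alone and 100% = reference agonist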
PPARg SRC1 ag: confirmation of agonists of SRC-1 recruitment by human PPARgamma. shares compounds with PPARg SRC-3 ag. actives 43% (n = 790). PPARgamma–SRC-1 coactivator recruitment biochemical assay. activation, % at 8 µM; in the data active = activation above about 20%;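 also: 0% = vehicle wells and 100% = reference agonist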
PPARg SRC3 ag: human PPARgamma SRC-3 recruitment agonism, confirmation; activation, % at 8 µM; AID 1301; shares compounds with PPARg SRC-3 ag; biochemical PPARgamma-SRC-3 coactivator recruitment, agonist mode; actives 29% (n = 790); in the data active = activation above about 24%;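 also: 0% = vehicle wells and 100% = reference agonist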
Numbers without * were called inactive; nt = no result given. Only some compounds are listed: those with a hit (about 0.9% of all), similar ones and a draw of the others. Rule as the data show it, unless noted: active = activation above about 22%; inactive = the rest.

SMILES | PPARg SRC-2 ag | SRC3 TRFRET art | PPARg SRC-3 ag | PPARg SRC1 recr | SRC1 TRFRET art | TR-FRET SRC-2 ct | PPARg SRC2 conf | PPARg SRC1 ag | PPARg SRC3 ag
COc1ccc(NC(=O)c2cccc(-n3c(C)ccc3C)c2)c(OC)c1 | -7 | 1625 | -5 | -3 | 1743 | 1438 | nt | nt | nt
O=C(Cc1ccccc1)Nn1c(O)c(/C=C2\C=Nc3ccccc32)sc1=S | 24* | 1630 | 14 | 14 | 2099 | 1652 | 7 | 7 | 8
Oc1ccc(NCc2cccc(OCc3ccccc3)c2)cc1 | 14 | 1844 | 3 | 24* | 1900 | 1789 | -1 | -1 | 2
O=C1CCC(=O)N1c1ccc(-c2nc3ccccc3s2)cc1 | 25* | 1640 | 14 | 28* | 2057 | 1699 | 5 | 6 | 5
O=C(Nc1cc(S(=O)(=O)N2CCCCC2)ccc1O)c1ccccc1NS(=O)(=O)c1ccc(F)c(F)c1 | 1 | 1587 | -2 | -5 | 1652 | 1437 | nt | nt | nt
Cc1cc(SCC(=O)c2ccc3c(c2)OCO3)nc2ccccc12 | 37* | nt | 44* | 20* | nt | 3038* | 70* | 57* | 47*
CCc1ccc(CN(C)Cc2nc(-c3cccc(Cl)c3)no2)nc1 | -4 | 1628 | 2 | -9 | 1550 | 1476 | nt | nt | nt
O=C(CSc1c2c(nc3cc(Cl)ccc13)CCCC2)NCc1ccco1 | 26* | nt | 23 | 16 | nt | 2007* | 29* | 21* | 17
Cc1cccc(N2C(S)=C(C#N)C(=O)NC2c2ccco2)c1 (stereo not given) | 8 | 1528 | 5 | 11 | 1809 | 1620 | nt | nt | nt
COc1ccc(/C(C)=N/N=C2/NC(=O)CC(C(=O)O)S2)cc1 (stereo not given) | -3 | 1614 | -1 | -8 | 1477 | 1565 | nt | nt | nt
COc1ccc(NC(=O)c2sc(=S)[nH]c2N)cc1 | 4 | nt | 28* | 16 | nt | 1621 | 12 | 11 | 7
CC(C)CCOc1ccc(C2CC(=O)N(C)C2=O)cc1 (stereo not given) | -6 | 1460 | -5 | -5 | 1486 | 1472 | nt | nt | nt
CCCCOC(=O)CNc1n[nH]c(=S)[nH]c1=O | 66* | nt | 95* | 48* | nt | 2722* | 80* | 61* | 55*
NS(=O)(=O)c1ccc(-c2ccc(/C=C3\C(=O)Nc4cc(Cl)ccc43)o2)cc1 | 16 | 1999 | 16 | 27* | 1718 | 1867 | 31* | 16 | 18
COc1ccc(NC(=O)NCc2ccc3c(c2)OCO3)cc1 | 5 | 1563 | -1 | -1 | 1783 | 1486 | nt | nt | nt
COCCn1c(SCC(=O)N2CC(=O)Nc3ccccc32)nc2ccccc21 | 8 | 1625 | 2 | 0 | 1839 | 1590 | nt | nt | nt
COc1ccc(-c2cc(-c3ccccc3)nc(SCC(=O)Nc3ncc(C)s3)c2C#N)cc1 | -5 | 1299 | 0 | -3 | 1750 | 1511 | nt | nt | nt
O=C(Nc1nc(-c2ccc(S(=O)(=O)N3CCCC3)cc2)cs1)C1COc2ccccc2O1 (stereo not given) | 22* | nt | 33* | 20* | nt | 2533* | 34* | 27* | 20
Cn1c(=Nc2ccc(N3CCOCC3)cc2)ccc2ccccc21 | -5 | nt | -6 | -3 | nt | 1413 | nt | nt | nt
CCN(CC)CCCNC(=O)CSc1c2c(nc3cc(Cl)ccc13)CCCC2 | 34* | 2400* | 22 | 33* | 2550* | 2152* | 26* | 19 | 17
O=C(COC(=O)c1ccccc1NC(=O)c1ccco1)NC1CCS(=O)(=O)C1 (stereo not given) | 7 | 1476 | -1 | -2 | 1617 | 1513 | nt | nt | nt
Cc1cccc(OCC(=O)Nc2nnc(-c3ccco3)s2)c1 | 28* | 2164* | 20 | 28* | 2686* | 2106* | 36* | 28* | 22
O=C(CCc1c[nH]c2ccccc12)N1CCN(c2ccc(O)cc2)CC1 | 1 | 1560 | 5 | 1 | 1753 | 1542 | nt | nt | nt
C#CCNC(=O)C1=C[C@H](C2CCCCC2)C[C@H](OCc2ccc(CO)cc2)O1 | 15 | 1716 | 2 | 24* | 1703 | 1615 | 1 | 1 | 1
Cc1onc(-c2ccccc2Cl)c1C(=O)Nc1nnc(-c2ccc(Cl)cc2Cl)s1 | 18 | nt | 15 | 23* | nt | 1847 | 31* | 23* | 20
SMILES | PPARg SRC-2 ag | SRC3 TRFRET art | PPARg SRC-3 ag | PPARg SRC1 recr | SRC1 TRFRET art | TR-FRET SRC-2 ct | PPARg SRC2 conf | PPARg SRC1 ag | PPARg SRC3 ag
O=C(O)c1cn(C2CC2)c2cc(N3CCN(S(=O)(=O)c4ccc5c(c4)OCCO5)CC3)c(F)cc2c1=O | 3 | 1657 | 5 | 8 | 1775 | 1629 | nt | nt | nt
Cc1cc(C)c(NC(=O)c2cc(C(=O)O)ccc2C(=O)O)c([N+](=O)[O-])c1 | 5 | 1355 | 1 | 6 | 1897 | 1509 | nt | nt | nt
Cn1c(=O)cc(SCC(=O)NCc2ccco2)c2ccccc21 | 36* | nt | 38* | 28* | nt | 2082* | 33* | 22* | 21
CC(C)(C)C1CCc2sc(C(=O)NNC(=O)CCl)cc2C1 (stereo not given) | -8 | 1665 | 0 | 2 | 2009 | 1514 | nt | nt | nt
Cc1ccc(CNC(=O)Cn2cccc2C(=O)c2ccccc2C)cc1 | 7 | 1741 | 5 | 6 | 1729 | 1444 | nt | nt | nt
Cc1ccc(NC(=S)NCc2ccc3c(c2)OCO3)cc1C | -6 | 1566 | 0 | -1 | 1815 | 1647 | nt | nt | nt
CCC1(C)Cc2c(C#N)c(N)sc(=S)c2CO1 (stereo not given) | 13 | nt | 27* | 12 | nt | 1619 | 6 | 8 | 7
C#CCn1c(=NC(=O)c2ccc(Br)s2)sc2cccc(OC)c21 | 30* | nt | 33* | 24* | nt | 4015* | 46* | 32* | 26*
Cc1cccc(Nc2nn3c(=O)c4ccccc4nc3s2)c1 | 2 | nt | 37* | 31* | nt | 1736 | 27* | 17 | 15
CCOC(=O)c1c(NC(=O)CSc2nc3cc(Cl)ccc3s2)sc(C(C)=O)c1C | 8 | 1545 | 5 | 2 | 1894 | 1636 | nt | nt | nt
CCn1c(=O)cc(SCC(=O)NCc2ccc(C)o2)c2ccccc21 | 10 | nt | 5 | 11 | nt | 1550 | nt | nt | nt
C=CCOc1c(Cl)cc(CNc2ccc(C)c(Cl)c2)cc1OC | -8 | nt | -10 | 2 | nt | 1597 | nt | nt | nt
OC(CNC1CCCCC1)COCCOc1ccc(Br)cc1 (stereo not given) | 1 | 1629 | 6 | 5 | 2002 | 1763 | nt | nt | nt
